Screens as filed in PubChem BioAssay.
Only some compounds are listed: those with a hit (about 9.4% of all), similar ones and a draw of the others.
ELG1 genotox: genotoxicity induction in ELG1-luciferase HEK293T cells; HEK293T ELG1-luciferase reporter, luminescence, 16 h; Potency, µM (titrated, usually from 46 µM), without a hit: at the highest dose activity change, positive = activation, usual class: activators; 330,000 tested, 1.3% active; AID 504466; also: % of control where 0% means no effect; nearly all actives have a fitted effect of over 60% in size
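Cells (2,000/well) expressing the ELG1-luciferase fusion are dosed by pin tool and kept 16 hr at 37 °C, 5% CO2. Signal comes from ONE-Glo luciferase reagent after 30 min at room temperature.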
FLuc counter: inhibits or activates purified firefly luciferase, miR-21 counter-screen | P08659 | purified FLuc, Km substrates, luminescence inhibition | Potency, µM (titrated, usually from 57.5 µM), for the others: at the top dose activity change, negative = inhibition, most hits filed as inhibitors | 360,000 tested, 6.9% active | AID 588342;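 also: plate controls were vehicle for no effect and reference inhibitor for full effect; nearly all actives have a fitted effect of over 55% in size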
Target sequence (P08659 whole entry, looked up): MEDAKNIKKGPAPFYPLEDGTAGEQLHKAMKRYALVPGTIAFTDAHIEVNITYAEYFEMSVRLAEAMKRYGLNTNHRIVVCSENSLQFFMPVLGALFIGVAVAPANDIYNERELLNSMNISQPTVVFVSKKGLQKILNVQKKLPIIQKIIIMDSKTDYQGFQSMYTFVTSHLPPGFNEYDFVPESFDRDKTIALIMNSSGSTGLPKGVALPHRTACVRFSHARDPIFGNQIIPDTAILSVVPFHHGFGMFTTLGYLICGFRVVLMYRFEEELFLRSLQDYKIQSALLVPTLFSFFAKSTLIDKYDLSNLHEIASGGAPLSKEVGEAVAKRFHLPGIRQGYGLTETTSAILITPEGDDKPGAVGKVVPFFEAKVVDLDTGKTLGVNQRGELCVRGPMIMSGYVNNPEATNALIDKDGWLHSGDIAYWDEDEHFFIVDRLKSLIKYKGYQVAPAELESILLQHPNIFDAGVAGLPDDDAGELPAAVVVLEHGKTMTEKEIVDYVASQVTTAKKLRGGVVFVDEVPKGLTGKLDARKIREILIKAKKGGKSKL
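Biochemical qHTS of compounds, final roughly 60 µM downward over six points, against 10 nM purified firefly luciferase using Km concentrations of substrates (10 uM D-luciferin, 10 uM ATP) in Tris acetate pH 7.5 buffer; luminescence output.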
NPC1 promoter act: activators of NPC1 promoter. AID 485313. Potency, µM (doses to about 9.22 µM), for the others: at the highest dose activation, most hits filed as activators. 320,000 tested, 2.4% active. Huh7 NPC1 promoter luciferase reporter, 24 h; also: % of control where 0% means no effect; nearly all actives have a fitted effect of over 60% in size
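Huh7 reporter cells (NPC1 promoter driving luciferase) are dosed with compound for 24 h at 37 °C, 5% CO2; luciferase detection reagent is then added and luminescence measured after 10 min at ambient temperature.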
ELG1 DNA repair: blocks ELG1-dependent DNA repair in HEK293T cells | HEK293T ELG1-luciferase reporter, luminescence, 16 h; DNA damage induced by 5-fluorouridine | Potency, µM (doses to about 46.1 µM), for the others: at the highest dose activity change, negative = inhibition, usual class: inhibitors | 330,000 tested, 2.3% active | AID 504467; also: % is scaled to controls: 0 for no effect and ±100 for the full control effect; nearly all actives have a fitted effect of over 55% in size
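In this reporter screen, reduction of luminescence relative to DMSO vehicle indicated activity. Compounds and 5-fluorouridine were added together to 2,000 cells per well, incubated for 16 hr at 37 °C, then developed with ONE-Glo.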
Rab9 prom act: Rab9 promoter activation; Huh7 Rab9 promoter-luciferase reporter, luminescence, 24 h; Potency, µM (series often up to 9.22 µM), for the others: at the top dose activation, negative = inhibition, hits mostly activators; 320,000 tested, 2.8% active; also: % of control where 0% means no effect; nearly all actives have a fitted effect of over 60% in size
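Promoter activation is measured as luciferase luminescence in Huh7 cells stably transfected with a Rab9 promoter–luciferase construct, following 24 h compound exposure at 37 °C and 10 min reagent incubation at ambient temperature.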
SMN2 splice enh: increases expression of the SMN2 splice variant; 210,000 tested, 2.8% active; AID 1458; HEK293 SMN2-luciferase splicing reporter, luminescence, 30-36 h; Potency, µM (series often up to 46.1 µM), without a hit: at the top dose activity change, positive = activation, actives largely listed as activators; also: % of control where 0% means no effect; nearly all actives have a fitted effect of over 55% in size
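HEK293 cells carry an SMN2 minigene-luciferase reporter in which exon 7 inclusion puts luciferase in frame. Cells were seeded at 2000 cells/well, attached for 10-12 hours, then exposed to compounds for 30-36 hours at 37C before ONE-Glo luminescence.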
* = called active by the depositor; ? = inconclusive; . = no result shown; [ ] = another dose, or the depositor's remark. Calls follow the shape of the dose curve; as a rule, active = well fitted curve in the direction sought with a large enough effect; inconclusive = small, poorly fitted or top-dose-only effect, or another doubt; inactive = no such curve, though single readings can be large; an effect the other way counts as inactive or inconclusive. Potency is read from the fitted curve at half-maximal effect.

SMILES	ELG1 genotox	FLuc counter	NPC1 promoter act	ELG1 DNA repair	Rab9 prom act	SMN2 splice enh
COc1cccc(NC(=O)c2c(N3CCCC3=O)c3cc(C)ccc3n2C)c1	.	0%	.	.	.	.
Cc1cccc(-c2nnc(C3CCN(S(=O)(=O)c4cccc(Cl)c4)CC3)o2)c1	.	?	.	.	.	-14%
O=C1C=C(Nc2ccccc2O)c2ccccc2C1=O	-16%	-17%	-17%	?	-13%	-66%
CCn1c(-c2ccco2)nc2ccccc21	28%	19µM*	22%	?	18%	9%
COc1ccc(NC(=O)CC2C(=O)N(c3cccc(OC)c3)C(=O)N2CCC2=CCCCC2)cc1 (stereo not drawn)	.	2%	.	.	.	-30%
CC(C)CN(CCCNC(=O)c1cc(-c2ccc(Br)s2)nc2ccccc12)CC(C)C	.	0%	.	.	.	-11%
Cc1ccc(N2C(=O)c3ccccc3C2O)nc1 (stereo not drawn)	?	1.5µM*	?	?	0.28µM*	0.56µM*
COc1ccc(/C=C/C=N/NC(=O)COc2ccc(OC)cc2)cc1	1%	4.8µM*	13%	11%	19%	23%
COc1ccc(C(=O)O)c(OC)n1	-8%	-2%	12%	?	-27%	.
Cc1cccc2c1-c1sc(C(=O)N3CCCCC3)cc1CO2	?	13µM*	3.5µM*	?	4µM*	.
O=C(CSC1=Nc2ccccc2N=C(c2ccc(F)cc2)C1)Nc1cccc(C(F)(F)F)c1	.	-7%	.	.	.	.
Cc1cc(-n2c(C)cc(C(=O)CN3C(=O)NC4(CCCCC4C)C3=O)c2C)no1 (stereo not drawn)	1%	3%	-3%	-9%	-8%	19%
O=C(COC(=O)c1ccc(O)cc1O)Nc1ccc(Cl)cn1	-4%	6%	-5%	7%	17%	.
COc1ccc(-n2cnc3ccccc32)cc1	-15%	?	4%	8.2µM*	3%	-10%
CCCCC1=CC2=C(OC(C)=O)C(=O)C(C)(OC(=O)CCC(=O)OC)C(=O)C2=CO1 (stereo not drawn)	.	.	.	.	.	14%
CN1CCC[C@@H]1c1cccnc1.O=C(O)c1ccccc1O.O=C([OH2+])c1ccccc1O.O=C([OH2+])c1ccccc1O.O=C([OH2+])c1ccccc1O.[Cu]	.	.	.	.	.	-19%[9.22 µM]
COc1ccc(OCCSc2ncccn2)cc1	3.7µM*	7.6µM*	2.2µM*	?	1.6µM*	14µM*
O=C1C(O)=C(O)C(=O)C(O)=C1O	.	.	.	.	.	7%
Cc1ccc(-n2cnc3c(sc4nccc(N(C)C)c43)c2=O)cc1	-15%	-3%	21%	10µM*	9%	23%
O=C(Nc1cccc(OCC(=O)N2CCOCC2)c1)c1ccc(C(F)(F)F)cc1	-15%	15µM*	-6%	-7%	-15%	.
C=CC(C)N1C(=O)S/C(=C\c2ccc(N3CCOCC3)cc2C)C1=O (stereo not drawn)	?	11µM*	?	?	?	-38%
COc1ccc(/C=C2\SC(=O)N(CCC(=O)N3CCCCC3CCO)C2=O)cc1 (stereo not drawn)	-2%	9.5µM*	-4%	3%	-1%	.
O=C1/C(=C/c2ccc3c(c2)OCO3)Oc2cc(OCC(=O)N3CCC[C@H]3C(=O)O)ccc21	-2%	0.54µM*	2%	18%	-1%	.
N#CCSc1nc2[nH]ncc2c(=O)n1-c1ccccc1Br	?	0.13µM*	?	?	0.32µM*	.
COc1ccc(OC)c(NC(=O)Cn2c(=O)c3cccn3c3ccccc32)c1	.	-2%	.	.	.	.
SMILES	ELG1 genotox	FLuc counter	NPC1 promoter act	ELG1 DNA repair	Rab9 prom act	SMN2 splice enh
COc1cc2c(cc1OC)C(COc1ccc(F)cc1)N(C(=O)c1cccc(F)c1)CC2 (stereo not drawn)	.	-3%	.	.	.	.
O=C(Nc1ccc2c(c1)nc1n2CCSC1)c1ccco1	?	2.7µM*	0.32µM*	?	0.45µM*	-14%
COc1cccc(/C=N/n2c(C)nc3ccccc3c2=O)c1O	14%	?	-1%	-13%	6%	0%
COc1ccc(OC)c(/C=C(/C#N)c2nc(-c3ccc(-c4ccccc4)cc3)cs2)c1	.	5%	.	.	.	-1%
CCOc1cc(N2CCOCC2)c(OCC)cc1NC(=O)c1cnccn1	-5%	.	.	10µM*	.	.
C/C(=N\NC(=S)Nc1cccc(C)c1)c1cccc(N)c1	9%	?	20%	?	28%	?
COc1cc(C2c3c(oc4ccccc4c3=O)C(=O)N2c2nnc(C(C)C)s2)cc(OC)c1OC (stereo not drawn)	.	-1%	.	.	.	-4%
Cc1ccn2c(NCc3ccccc3)c(-c3cccs3)nc2c1	9%	15µM*	?	?	3.2µM*	?
O=C(NCc1ccccc1Cl)c1cnc2sc(N3CCCCC3)nn2c1=O	.	-2%	.	.	.	.
COc1ccc(/C=C/C(=O)c2cc3cccc(OC)c3oc2=O)cc1	-17%	?	7%	0%	-39%	-8%
CC(=O)OCOC(c1ccc2ccccc2c1)P(=O)(OCOC(C)=O)OCOC(C)=O (stereo not drawn)	.	.	.	.	.	-22%
N#Cc1c(NC(=O)c2cnccn2)sc2c1CCCC2	?	6µM*	18%	?	?	10µM*
CSCCC(NS(=O)(=O)c1ccc2c(c1)OCCO2)C(=O)N(C)Cc1ccc(C)cc1 (stereo not drawn)	-18%	6%	2%	-22%	-1%	.
CS(=O)(=O)c1cccc(NC(=O)c2ccc(Cl)c(Cl)c2)c1	1%	19µM*	2%	4%	23%	.
Cc1cc(C)c2c(N)c(C(=O)NCC3CCCCC3)sc2n1	11µM*	24µM*	?	?	?	11µM*
Cc1cccc(NC(=O)CSc2nccn2Cc2ccco2)c1	?	15µM*	3.2µM*	?	2.8µM*	.
O=C(O)c1ccccc1N/N=C\c1ccnc2ccccc12	0.58µM*	0.17µM*	0.35µM*	?	?	5µM*
CC(C)=CCOc1c2ccoc2c(OCC=C(C)C)c2oc(=O)ccc12	-3%	.	.	23µM*	.	.
COc1cccc(C2CC(=O)Nc3c2c(=O)n(C)c2nc4ccccc4n32)c1 (stereo not drawn)	.	?	.	.	.	-12%
Cc1ccc(C)c(N2CCN(Cc3nnc(-c4ccc5c(c4)OCO5)o3)CC2)c1	.	-5%	.	.	.	-16%
O=C(Cn1ncc(Cl)c(Cl)c1=O)Nc1ccc2c(c1)OCO2	-6%	-1%	-44%	6.5µM*	-43%	.
CC(c1ccccn1)N(C)C(=O)c1ccc2nc(Cc3ccccc3F)oc2c1 (stereo not drawn)	13µM*	6.7µM*	?	?	2.8µM*	.
COc1ccccc1/C=N/NC(=Nc1ccc(C)cc1)c1nc2ccccc2s1	?	17µM*	6%	?	16%	-27%
Cc1cc(=O)n2nc(N3CCC(C(=O)Nc4ccc(Br)c(C)c4)CC3)sc2n1	.	-1%	.	.	.	13%
CCN(CC(=O)Nc1ccc(NC(C)=O)cc1)C(=O)/C=C/c1cn(-c2ccccc2)nc1-c1ccc(C)cc1	-14%	-20%	-6%	8.2µM*	-5%	.
COc1cc2[nH]c(=O)n(CCCC(=O)N(C)Cc3ccccc3)c(=O)c2cc1OC	.	2%	.	.	.	14%
COC(=O)c1ccc2nc(C)cc(Nc3cccc(Cl)c3C)c2c1	.	-8%	.	.	.	0%
